Epigenetic derep = Quantitative High-Throughput Screen for Regulators of Epigenetic Control; murine LDR cells, GFP reporter derepression, 30 h; Potency, µM (top dose mostly 53.9 µM), for the others: top-dose GFP activation, most hits filed as activators; actives 0.2% (n = 280,000); AID 1865, 2009; also: % of control where 0% means no effect; nearly all actives have a fitted effect of over 60% in size
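In this reporter-derepression format, murine cells bearing a silenced integrated CMV-GFP locus incubate with test compound (30 h, 37 C), then are washed and imaged; fluorescent objects of 20–120 um count as induced cells.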
Sfp inh = qHTS Assay for Inhibitors of Bacillus subtilis Sfp phosphopantetheinyl transferase (PPTase); 4'-phosphopantetheinyl transferase ffp (Bacillus subtilis), Q9F4F7; Potency, µM, for the others: largest response in the series, negative = inhibition, usual class: inhibitors; AID 1490, 2009; actives 3.5% (n = 310,000); Biochemical Sfp PPTase activity, qHTS;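 also: the enzyme is Sfp with the accession as filed and its product quenches rhodamine fluorescence; 0% = enzyme reaction without inhibitor and -100% = no enzyme wells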
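Compounds were incubated with enzyme (final 15 nM) for 15 min at room temperature before substrate addition started the reaction. Fluorescence at 525 nm excitation, 598 nm emission was recorded immediately and after 30 minutes.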
KDM4E inh = qHTS Assay for Inhibitors of Human Jumonji Domain Containing 2E (JMJD2E). Lysine-specific demethylase 4E (Homo sapiens), B2RXH2. JMJD2E catalytic domain, FDH-coupled NADH fluorescence (FDH is formaldehyde dehydrogenase). Potency, µM (titrated, usually from 57.1 µM), inactives show top-dose activity change, negative = inhibition, most hits filed as inhibitors. actives 1.6% (n = 230,000). AID 2147, 2009; active = well fitted inhibition curve with a large enough effect, not every such curve was filed as active; inconclusive = small, poorly fitted or top-dose-only effect, or another doubt; inactive = no such curve, though single readings can be large or run the other way;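 also: 0% = wells with enzyme and -100% = buffer wells without enzyme; nearly all actives have a fitted effect of over 50% in size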
Target sequence (B2RXH2 1-337 limits assumed): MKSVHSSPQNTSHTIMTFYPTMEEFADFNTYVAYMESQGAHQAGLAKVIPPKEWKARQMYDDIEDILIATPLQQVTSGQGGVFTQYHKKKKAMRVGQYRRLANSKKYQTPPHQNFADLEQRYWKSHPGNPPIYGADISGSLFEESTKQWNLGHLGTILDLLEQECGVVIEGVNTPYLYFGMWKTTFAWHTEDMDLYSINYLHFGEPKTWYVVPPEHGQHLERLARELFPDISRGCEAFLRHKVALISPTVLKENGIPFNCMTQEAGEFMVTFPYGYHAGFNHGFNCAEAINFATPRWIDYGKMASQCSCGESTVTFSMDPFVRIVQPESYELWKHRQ
IMPase Li cell = qHTS Assay for Identifying the Cell-Membrane Permeable IMPase Inhibitors: Potentiation with Lithium; Potency, µM (series often up to 59.4 µM), for inactives: at the highest dose activity, negative = IMPase inhibition, actives largely listed as inhibitors; actives 0.35% (n = 210,000); CHO-M1 cells, IP1 TR-FRET (IP-One), carbachol + lithium;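 also: IP1 builds up when IMPase is blocked and the TR-FRET signal falls; plate controls were basal vehicle for no effect and high inhibitor control for full effect; nearly all actives have a fitted effect of over 50% in size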
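Test compounds were applied to CHO-M1 cells previously cultured for 16–30 h at 2000 per well. A small lithium amount accompanied them; after 30 min at 37C, IP1 was quantified by TR-FRET.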
KAT2A inh = qHTS Assay for Inhibitors of GCN5L2 | actives 0.21% (n = 390,000) | GCN5L2 HAT assay, ThioGlo1 CoA-SH fluorescence | Histone acetyltransferase KAT2A (Homo sapiens), Q92830 | Potency, µM (top dose mostly 58.9 µM), for the others: at the highest dose activity change, negative = inhibition, actives largely listed as inhibitors | AID 504327, 2011; also: % is scaled to controls: 0 for no effect and ±100 for the full control effect
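GCN5L2 (20nM final) in 50mM HEPES, 0.1mM EDTA pH 7.5, 0.01% Tween-20 was preincubated 15 min at room temperature with compound, then given ThioGlo1 (50uM), H3(1-25) peptide (75uM) and acetyl-CoA (70uM); CoA-thiol fluorescence (Ex340/Em540) was read at 0 and 20 min.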
NPSR antag = qHTS Assay for Antagonists of the Neuropeptide S Receptor: cAMP Signal Transduction; actives 1% (n = 220,000); CHO-NPSR cells, cAMP TR-FRET, antagonist mode; Potency, µM (series often up to 38.3 µM), for inactives: at the highest dose activity change, negative = inhibition, hits mostly inhibitors; also: % is scaled to controls: 0 for no effect and ±100 for the full control effect; nearly all actives have a fitted effect of over 50% in size
Target sequence (Q6W5P4 whole entry, looked up): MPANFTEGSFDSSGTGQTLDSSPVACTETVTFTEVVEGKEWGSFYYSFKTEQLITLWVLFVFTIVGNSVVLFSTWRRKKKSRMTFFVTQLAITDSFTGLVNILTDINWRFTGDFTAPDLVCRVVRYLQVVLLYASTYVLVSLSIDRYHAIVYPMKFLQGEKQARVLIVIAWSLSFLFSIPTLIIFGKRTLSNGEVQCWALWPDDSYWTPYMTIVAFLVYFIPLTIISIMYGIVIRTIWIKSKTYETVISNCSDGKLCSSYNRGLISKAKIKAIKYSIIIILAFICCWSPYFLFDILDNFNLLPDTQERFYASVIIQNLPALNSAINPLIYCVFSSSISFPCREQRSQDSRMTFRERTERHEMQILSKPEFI
Starred values were filed as active, the others as inactive; ? = inconclusive; . = no result shown; ! = not confirmed by another sample; [ ] = dose if it differs, or a comment. In the library only some 3.6% were active in any assay of this set; here they are far more common. Unless noted, calls follow the shape of the dose curve; as a rule, active = well fitted curve in the direction sought with a large enough effect; inconclusive = small, poorly fitted or top-dose-only effect, or another doubt; inactive = no such curve, though single readings can be large; an effect the other way counts as inactive or inconclusive. Potency is read from the fitted curve at half-maximal effect.

SMILES	Epigenetic derep	Sfp inh	KDM4E inh	IMPase Li cell	KAT2A inh	NPSR antag
CC(C)(C)OC(=O)N1CCC(c2c(C(=O)NCc3ccco3)cnn2-c2ccc(F)cc2F)CC1	0%	.	.	.	1%	.
Cc1cc2cc(CNC(=O)c3ccc(Br)o3)ccc2n1C	0%	28µM*	-23%	.	-10%	-18%
O=C(NCSc1ccnc(SCNC(=O)c2ccc(F)cc2)n1)c1ccc(F)cc1	-2%	8.9µM*	-23%	1%	3%	-6%[46.1 µM]
O=C(CCN1CCc2ccccc21)c1ccc2c(c1)OCCO2	0%	?	-21%	46%[38.3 µM]	-1%	-14%[46.1 µM]
CCOc1ccc(C(=O)NCC(c2ccc3c(c2)OCO3)N2CCN(c3ccc(F)cc3)CC2)cc1 (centres undefined)	1%	.	.	.	-13%	.
Clc1ccc(SCCOCCN2CCOCC2)cc1	.	-29%	.	.	-4%	.
O=c1c(-n2cncn2)c[nH]n1-c1cccc(Cl)n1	2%	56µM*	0%	3%	-4%	12%
O=C(Nc1cccc(-c2ccccc2)c1)N1CCN(C(=O)Nc2cccc(-c3ccccc3)c2)CC1	1%	13%	-1%	.	35µM*	-14%
O=C(CSc1ncnc2c1oc1ccccc12)c1cccs1	14%	18%	1%	13µM*	29%	21%[46.1 µM]
CCOc1ccc(CCn2c(-c3ccco3)nc3ccccc3c2=O)cc1OCC	-3%	56µM*	?	41%[38.3 µM]	-3%	?
CN(C)c1ncc2nc(-c3ccc(Cl)cc3)c(=O)n(Cc3ccc(F)cc3)c2n1	.	-2%	.	3%	-27%	.
Cc1ccc(OCc2nnc(SCc3cc(=O)[nH]c4ccccc34)n2-c2ccccc2)cc1	0%	?	1%	18%	26%	-27%[46.1 µM]
COCCCNC(=O)NC(CCC(C)C)c1c(-n2cccc2)sc2c1CCN(C)C2 (centres undefined)	1%	.	.	.	1%	.
CC1(C)C(c2cccs2)=[N+]([O-])C2(CCCCC/C2=N\NC(N)=S)N1O (centres undefined)	2%	89µM*	-1%	22%[38.3 µM]	-2%	-1%[46.1 µM]
Cc1cc(SCC(=O)NC(=O)NCc2ccco2)nc2ccccc12	0%	25µM*	1%	-9%[38.3 µM]	-9%	-15%[46.1 µM]
CCc1c(C)sc(NC(=O)Cn2nc(C)c([N+](=O)[O-])c2C)c1C(N)=O	-3%	11µM*	-5%	9%	-4%	2%
NCCCC[C@H](N)C(=O)N[C@@H](CCCN=C(N)N)C(=O)N1CCC[C@H]1C(=O)N1CCC[C@H]1C(=O)NCC(=O)N[C@@H](Cc1ccccc1)C(=O)N[C@@H](CO)C(=O)N1CCC[C@H]1C(=O)N[C@@H](Cc1ccccc1)C(=O)O	.	6%	.	.	1%	.
COC(=O)c1scc(C)c1NC(=O)/C=C/C(=O)O	15%	13µM*	-2%	.	-17%	-40%
COc1ccc(C(=S)N2CCN(C)CC2)cc1Br	-1%	4%	5%	3%[38.3 µM]	1%	-15%[46.1 µM]
CCOc1ccc(S(=O)(=O)NNS(=O)(=O)c2ccc(C)cc2C)cc1	.	79µM*	.	.	-6%	.
CCCOC(=O)c1c(NC(=O)CCC(=O)O)sc2c1CCCCC2	7%	?	-27%	-13%	-4%	-21%
Nc1c(S(=O)(=O)O)cc(NC(=O)c2ccccc2)c2c1C(=O)c1ccccc1C2=O	.	?	.	.	-17%	.
Nc1ccccc1S(=O)(=O)Nc1cccc2cccnc12	.	3%	.	.	-14%	.
COC(=O)C/C=C/[C@@H](C)[C@H](NC(=O)OCC(Cl)(Cl)Cl)c1ccc2ccccc2c1	-2%	-12%	0%	14%	.	.
CCCC(=O)Nc1nc(C)c(-c2csc(Nc3ccccc3C)n2)s1	3%	20µM*	-9%	5%[38.3 µM]	0%	-12%[46.1 µM]
SMILES	Epigenetic derep	Sfp inh	KDM4E inh	IMPase Li cell	KAT2A inh	NPSR antag
CC(C)C(=O)N[C@H]1CCCN1C(=O)/C=C\c1ccccc1	0%[10.1 µM]	-2%	.	.	.	.
Cc1ccc(C(=O)NC(=S)NNC(=O)c2ccc([N+](=O)[O-])cc2)cc1	.	14%	.	.	-8%	.
CCOC(=O)c1c(-c2ccc(-c3ccccc3)cc2)csc1NC(=O)C1C2CCC(O2)C1C(=O)O (centres undefined)	-1%	50µM*	?	14%[38.3 µM]	-22%	?
Cc1ccc2cc(CN(Cc3ccc4c(c3)OCO4)Cc3nnnn3Cc3ccco3)c(=O)[nH]c2c1C	0%	22µM*	?	32%[38.3 µM]	-13%	?
COC(=O)CCCC1=CC2=C(c3ccccc3)C(=O)C(C)(OC(=O)C3CCCC3)C(=O)C2=CN1CCCCO (centres undefined)	2%	-7%	?	6%	-12%	17%
CCOC(=O)c1c(-c2ccccc2)oc2ccc(O)cc12	.	40µM*	.	.	?	.
O=C1OCC2OC(O)C(O)C(O)C2OC(=O)c2cc(O)c(O)c(O)c2-c2c(O)c(O)c3oc(=O)c4c(c(O)c(O)c5oc(=O)c2c3c54)-c2c1cc(O)c(O)c2O (centres undefined)	0%	3.5µM*	0.56µM*	.	-1%	10%
